Most compounds without a hit are left out; they make up all but 3% or so of the library.
Mtb BioA inh – BioA (M. tuberculosis) enzyme inhibition. purified M. tuberculosis BioA enzyme, plate reader. inhibition, % at 9.99 µM. 360,000 compounds, 0.096% hits. AID 602481; in the data active means inhibition above about 40%
Vc quorum ag – inducers of Vibrio cholerae quorum light production without autoinducers | activation, % at 18.7 µM | 350,000 compounds, 0.16% hits | V. cholerae BH1578 lux reporter, luminescence, 6 h | AID 588436; in the data active means activation mostly above about 9.7%, no sharp cut-off
FBA Mtb inh – inhibits M. tuberculosis FBA enzyme; inhibition, % at 1 µM; purified M. tuberculosis FBA, fluorescence read-out; 360,000 compounds, 2.3% hits; in the data active means inhibition above about 27%;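 further: 0% = vehicle and 100% = reference inhibitor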
Target sequence (P9WQA3 whole entry, looked up): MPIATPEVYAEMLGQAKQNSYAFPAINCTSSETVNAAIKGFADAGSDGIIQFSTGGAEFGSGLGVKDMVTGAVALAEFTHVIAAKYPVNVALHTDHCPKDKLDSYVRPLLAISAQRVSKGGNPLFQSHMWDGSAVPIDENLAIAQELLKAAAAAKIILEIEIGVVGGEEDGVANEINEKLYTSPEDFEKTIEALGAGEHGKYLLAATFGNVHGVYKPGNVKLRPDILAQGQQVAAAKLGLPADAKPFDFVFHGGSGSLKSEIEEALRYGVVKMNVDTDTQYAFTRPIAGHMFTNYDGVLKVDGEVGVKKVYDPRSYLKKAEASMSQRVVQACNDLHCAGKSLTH
GDH-TPI inh – counter-screen for M. tuberculosis FBA inhibitors: GDH-TPI coupled enzymes | GDH-TPI coupled enzyme counterscreen, NADH absorbance | inhibition, % at 4.8 µM | 360,000 compounds, 1.2% hits; in the data active means inhibition above about 30%;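 further: 0% = DMSO wells and 100% = wells lacking the enzyme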
* marks the source's active call; other numbers are inactive results; i = inactive; / = no result shown; + = active, no number.

SMILES	Mtb BioA inh	Vc quorum ag	FBA Mtb inh	GDH-TPI inh
Cc1ccc2cc3cc(C(=O)NCCC(C)C)oc3nc2c1	-4	i	22	28
N#C/C(=C\c1c(N2CCCCCC2)nc2ccccn2c1=O)C(=O)NCc1ccco1	/	i	-2	3
Cc1cc(=O)oc2c(CN3CCCC3)c(O)c(Cl)cc12	-2	-1	+	6
CCOc1ccc(NC(=S)NC(=O)/C=C/c2ccco2)cc1	-1	-1	-4	11
Nc1ccc(Cl)cc1C(=O)OCC(=O)NC1CCS(=O)(=O)C1 (configuration not stated)	0	0	90*	17
c1ccc(C2Nc3ccccc3-c3nc4ccccc4n32)cc1 (configuration not stated)	0	7	139*	18
C/C(=N\Nc1ccc(C(F)(F)F)cn1)c1ccncc1	-1	i	-2	56*
O=C(C[C@@H]1C[C@H]2c3cc(NC(=O)c4ccc5c(c4)OCO5)ccc3O[C@H]2[C@@H](CO)O1)NCc1cccc(F)c1	0	/	/	/
O=C(N/N=C/C(Br)=C/c1ccccc1)c1cnccn1	/	i	0	37*
C[C@H](CO)N1C[C@H](C)[C@@H](CN(C)CC2CC2)OCCCC[C@H](C)Oc2ccc(NS(=O)(=O)c3ccc(Cl)cc3)cc2C1=O	3	/	/	/
O=C(c1cc(-c2ccncc2)nc2ccccc12)N1CCN(Cc2ccccc2)CC1	7	-4	3	13
CCCc1cc(=O)oc2c(CN3CCCC3)c(O)ccc12	0	-1	/	20
CCCOc1ccc2c(C)c(CC(=O)OC)c(=O)oc2c1	1	i	121*	24
O=c1/c(=C/c2ccco2)sc2n1CN(c1cccc(Br)c1)CN=2	1	0	-9	38*
C[C@H](CO)N1C[C@H](C)[C@@H](CN(C)C(=O)Nc2ccccc2)Oc2ncc(C#CC3CCCC3)cc2C1=O	1	/	/	/
CCOC(=O)C1C(=O)C=C(c2ccc(NS(C)(=O)=O)cc2)CC1c1ccco1 (configuration not stated)	1	2	10	33*
CC(=O)c1cc2cc(O)ccc2o1	0	i	+	17
Cc1noc(C)c1NC(=O)Nc1ccc2c(c1)CC(=O)N([C@@H](C)CO)C[C@H](C)[C@H](CN(C)C)O2	3	/	/	/
COC(=O)C[C@H]1CC[C@H]2[C@H](COc3ccc(NS(=O)(=O)c4ccc(F)cc4)cc3C(=O)N2C)O1	0	/	/	/
CN(C)CCOc1ccc2c(c1)C(=O)C(=Cc1ncc([N+](=O)[O-])n1C)C2	0	i	3	32*
Oc1ccc(Cl)cc1CN1CCN(Cc2ccccc2)CC1	2	i	-12	63*
COc1ccc(-c2cnc3c(c2)C(=O)N([C@H](C)CO)C[C@H](C)[C@H](CN(C)Cc2ccc(F)cc2)O3)cc1	9	/	/	/
C[C@H]1CN([C@@H](C)CO)C(=O)Cc2cc(NC(=O)c3ccncc3)ccc2O[C@H]1CN(C)S(=O)(=O)c1cn(C)cn1	-4	/	/	/
Cc1cccc2c(C(=O)O)cc(-c3cccnc3)nc12	0	i	6	4
Nc1ccc2c(C(F)(F)F)cc(C(F)(F)F)nc2n1	/	1	+	12
SMILES	Mtb BioA inh	Vc quorum ag	FBA Mtb inh	GDH-TPI inh
O=C(/C=C/c1ccccc1)Nc1nnc(-c2ccco2)o1	0	0	-3	45*
O=C(NCCc1ccccc1)c1ccc(=O)oc1	10	i	1	75*
Cc1cc(C(=O)NC2CC(C)(C)Cc3c2cnn3-c2cccc(F)c2)n(C)n1 (configuration not stated)	20	/	1	4
CC(=O)N[C@@H]1CC[C@H](CC(=O)NCC2CCCCC2)O[C@H]1CO	0	/	/	/
O=C1NC2(C=Cc3c(ccc4ccccc34)O2)Oc2ccccc21 (configuration not stated)	14	-3	152*	8
C[C@H]1CCCCO[C@H](CN(C)S(=O)(=O)c2ccccc2)[C@@H](C)CN([C@@H](C)CO)C(=O)c2cc(NC(=O)Nc3ccc4c(c3)OCO4)ccc2O1	-1	/	/	/
CCC(=O)Nc1ccc(C(=O)N/N=C/c2ccc([N+](=O)[O-])cc2)cc1	-1	0	-2	51*
C=CCn1c(N)c(C(=O)NCC2CCCO2)c2nc3ccccc3nc21 (configuration not stated)	3	i	144*	4
CCn1c(SCC(=O)Nc2oc(-c3ccccc3)c(-c3ccccc3)c2C#N)nnc1-c1ccncc1	1	-1	0	32*
CN(C)c1ccc(/C=N/NC(=O)c2cc(-c3ccc4c(c3)OCO4)n[nH]2)cc1	/	0	3	36*
CCOC(=O)c1sc2ncnc(N3CCN(C)CC3)c2c1C	/	0	8	33*
CC(C)(O)C#Cc1ccccc1C(=O)NC(CC(N)=O)C(=O)O (configuration not stated)	2	0	2	32*
Cc1cc(C)c2c(n1)nn1c(NCCN3CCOCC3)cc(C)nc21	0	2	+	10
Cc1ccc(CN2CCSc3ccc(C(=O)NC4CCN(Cc5ccccc5)CC4)cc32)cc1	-1	0	10	9
CC1CN(Cc2cc(=O)oc3cc(O)ccc23)CC(C)O1 (configuration not stated)	-8	0	161*	7
CCOc1ccc2c(C)c(Cl)c(=O)oc2c1	0	1	+	12
O=C(Nc1ccc(S(=O)(=O)NCc2ccccc2)cc1)c1ccc(Br)o1	-3	-1	7	12
CCOc1ccc(C(=O)NCCCN2CCOCC2)cc1OCC	0	0	+	2
Cc1ccccc1NC(=O)c1cc2ccccc2o1	-1	i	2	3
C[C@H]1CN([C@@H](C)CO)C(=O)Cc2cc(NC(=O)CCC(F)(F)F)ccc2O[C@H]1CN(C)Cc1ccccc1	2	/	/	/
CC(=O)C(C)Oc1cc(C)cc2oc(=O)c(C)c(C)c12 (configuration not stated)	/	0	20	5
O=C(c1ccccn1)N1C[C@@H]2[C@H](c3ccccc31)[C@@H](CO)N2C(=O)CC1CC1	0	/	/	/
OC[C@@H]1Nc2ccc(C#Cc3ccccc3)cc2[C@H]2[C@@H]1CCN2Cc1nccs1	3	/	/	/
Cc1ccc(/C=N/NC(=O)c2cc3c(s2)CCCC3)o1	1	i	2	40*
O=C(O)[C@H]1[C@H](CO)[C@H]2Cn3c(ccc(-c4ccccc4)c3=O)[C@H]2N1Cc1ccccc1F	3	/	/	/

Compound activity as filed in PubChem BioAssay.
